The text below walks through data of PubChem BioAssay AID538 (PCMD, 2006).

The campaign covered roughly 62,000 compounds. About 100 (0.16%) were called active.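 The calls were made as follows: active = inhibition above 20% in each of the two 10-compound mixture wells holding the compound; inactive = the rest.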 Shown is part of a subset that was picked to be rich in actives.

The target of this experiment is Complement C1s subcomponent (Homo sapiens) (UniProt P09871). Briefly: complement C1s protease inhibitors, primary screen, biochemical, 10-compound mixtures (AID 538).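 Also: 0% = enzyme wells lacking compound mixture and 100% = no-enzyme blank wells.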 The following applies: purified C1s, fluorogenic AMC substrate, pooled mixtures; screened at 5 µM (by protocol).
Chain of Complement C1s subcomponent (Homo sapiens) (P09871 16-437 limits assumed): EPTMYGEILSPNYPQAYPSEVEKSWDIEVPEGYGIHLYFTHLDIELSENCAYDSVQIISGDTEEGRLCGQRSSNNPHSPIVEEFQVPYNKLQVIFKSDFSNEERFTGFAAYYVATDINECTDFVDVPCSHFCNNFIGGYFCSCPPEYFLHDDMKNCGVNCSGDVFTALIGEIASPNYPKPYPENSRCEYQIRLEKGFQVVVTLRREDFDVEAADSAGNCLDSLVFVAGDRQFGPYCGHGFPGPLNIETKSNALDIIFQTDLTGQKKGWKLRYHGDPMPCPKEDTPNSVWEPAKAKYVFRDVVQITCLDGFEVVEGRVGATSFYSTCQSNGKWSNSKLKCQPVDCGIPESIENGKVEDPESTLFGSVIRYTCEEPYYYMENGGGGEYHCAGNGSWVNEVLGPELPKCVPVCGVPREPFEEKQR
Chain of Complement C1s subcomponent (Homo sapiens) (P09871 438-688 limits assumed): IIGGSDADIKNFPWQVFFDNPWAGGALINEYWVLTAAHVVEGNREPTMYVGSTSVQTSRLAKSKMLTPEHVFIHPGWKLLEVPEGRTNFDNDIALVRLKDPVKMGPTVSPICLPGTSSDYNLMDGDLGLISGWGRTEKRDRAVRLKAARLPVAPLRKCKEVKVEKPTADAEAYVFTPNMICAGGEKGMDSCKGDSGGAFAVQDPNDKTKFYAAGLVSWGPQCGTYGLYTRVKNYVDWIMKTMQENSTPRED
Take `COCCCNC(=O)COc1cc(C)c(Cl)c(C)c1`: the mean inhibition % of two 10-compound mixtures (stronger effect = higher value) is -0.425% (inactive).

Turning to `CC(C)COC(=O)c1ccc(NC(=O)C2C3C=CC(C3)C2C(=O)O)cc1` (configuration not stated), the mean inhibition % of two 10-compound mixtures (stronger effect = higher value) is -22.9% (inactive). Turning to `CCN(Cc1ccncc1)C(=O)c1cccc(S(=O)(=O)N2CCOCC2)c1`, the mean inhibition % of two 10-compound mixtures (stronger effect = higher value) was 2.16% (inactive).

Turning to `CCNc1nc(SCCOc2ccccc2)nc(N(C)C)n1`, the mean inhibition % of two 10-compound mixtures (stronger effect = higher value) was 3.09% (inactive). Take `Cc1ccc(C(=O)N(CN2CCCC2=O)c2ccc(F)cc2)cc1`: the mean inhibition % of two 10-compound mixtures (stronger effect = higher value) is 5.52% (inactive). As for `O=S(=O)(NCCOc1cccc2cccnc12)c1ccc(F)cc1`, the mean inhibition % of two 10-compound mixtures (stronger effect = higher value) is 8.29% (inactive). Take `CCCn1c(=NC(C)=O)c(C(=O)OCC)cc2c(=O)n3ccccc3nc21`: the mean inhibition % of two 10-compound mixtures (stronger effect = higher value) was -168% (inactive). As to `CN(C)CCCNc1c2c(c(C#N)c3nc4ccccc4n13)CCC2`, the mean inhibition % of two 10-compound mixtures (stronger effect = higher value) was 11.8% (inactive). In the case of `COC(=O)c1ccc(S(=O)(=O)c2ccc(C(=O)OC)s2)s1` it was -14% (inactive); in that of `Cc1ccc(Cn2nnc3c(=O)n(CC(=O)N4CCCCC4)cnc32)cc1`, -35.5% (inactive). For `CCCc1cc(=O)n2[nH]c(SCc3ccccc3)nc2n1`, the mean inhibition % of two 10-compound mixtures (stronger effect = higher value) is -2.75% (inactive). In the case of `O=C(NCCCN1CCOCC1)c1cc(-c2ccc(Cl)cc2)on1`, the mean inhibition % of two 10-compound mixtures (stronger effect = higher value) was 4.71% (inactive). For the molecule `N#Cc1ccccc1-n1c(N)c(C(=O)N2CCCC2)sc1=S`, the mean inhibition % of two 10-compound mixtures (stronger effect = higher value) was -0.195% (inactive). `Cc1ncc(CC(=O)n2cc(C(=O)c3cc(Cl)ccc3O)cn2)s1`: the mean inhibition % of two 10-compound mixtures (stronger effect = higher value) was 8.66% (inactive). Take `Nc1nc(SCCOc2ccccc2)n[nH]1`: the mean inhibition % of two 10-compound mixtures (stronger effect = higher value) was 2.17% (inactive).

With `Cc1c(NC(=O)Nc2ccccc2Cl)sc(=S)n1C`, the mean inhibition % of two 10-compound mixtures (stronger effect = higher value) is -6.43% (inactive). For `CCCOC(=O)C1=C(C)NC2=C(C(=O)C(C(=O)OC)C(C)C2)C1c1ccc(N(C)C)cc1` (configuration not stated), the mean inhibition % of two 10-compound mixtures (stronger effect = higher value) was -5.72% (inactive).

Consider `COc1cccc(C2/C(=C(/O)c3ccc(F)cc3)C(=O)C(=O)N2CCN(C)C)c1` (configuration not stated), for which the mean inhibition % of two 10-compound mixtures (stronger effect = higher value) was 2.55% (inactive). As for `O=C(O)c1cc(S(=O)(=O)N2CCCCCC2)c(Cl)cc1Cl`, the mean inhibition % of two 10-compound mixtures (stronger effect = higher value) is -41% (inactive).

For `CCC(C)(C)NC(=O)C(c1cccn1C)N(Cc1ccc(C)cc1)C(=O)Cn1nnc2ccccc21` (configuration not stated), the mean inhibition % of two 10-compound mixtures (stronger effect = higher value) is -0.485% (inactive). Take `O=C(c1ccc2c(c1)OCO2)N1CCNc2ccccc2C1`: the mean inhibition % of two 10-compound mixtures (stronger effect = higher value) is 12.4% (inactive).

For the molecule `COc1ccc(S(=O)(=O)N(C)CC(=O)Nc2ccc3c(c2)OCCO3)cc1OC`, the mean inhibition % of two 10-compound mixtures (stronger effect = higher value) is 3.88% (inactive). Take `C=CCn1c(CC(=O)Nc2cccc(OC)c2)nnc1SCC(=O)NC1CCCCC1`: the mean inhibition % of two 10-compound mixtures (stronger effect = higher value) was -2.35% (inactive).

On to `O=S(=O)(NCc1ccccn1)c1ccc(Br)s1`, for which the mean inhibition % of two 10-compound mixtures (stronger effect = higher value) was -20.3% (inactive).

Regarding `O=C(Cn1cnc2c(cnn2-c2ccccc2)c1=O)NCc1ccccc1`, the mean inhibition % of two 10-compound mixtures (stronger effect = higher value) is 4.69% (inactive). Consider `N#Cc1cccc(CSc2nnc(CCCO)n2-c2ccccc2)c1`, for which the mean inhibition % of two 10-compound mixtures (stronger effect = higher value) was -5.26% (inactive).

As for `CC(=O)N1CCN(C(=O)c2cccc(S(=O)(=O)Nc3ccc(C)cc3)c2)CC1`, the mean inhibition % of two 10-compound mixtures (stronger effect = higher value) is 66.7% (active).

As for `O=C(NCc1ccco1)c1sc2cccc(F)c2c1Cl`, the mean inhibition % of two 10-compound mixtures (stronger effect = higher value) was 3.97% (inactive). In the case of `O=C1c2ccccc2C(O)N1Cc1ccccc1` (configuration not stated) it was -43.8% (inactive); in that of `CCOC(=O)C1Cn2c(nc3c(c2=O)C(C)(CC)Cc2ccccc2-3)S1` (configuration not stated), -5.78% (inactive); in that of `Cc1ccc(C)c(N2CCN(C(=O)CCc3nc4ccccc4[nH]3)CC2)c1`, 1.21% (inactive). In the case of `CC1(C)CC(=O)C=C(NCc2ccncc2)C1` it was -4.76% (inactive); in that of `Cc1ncn(C23CC4CC(CC(O)(C4)C2)C3)n1`, 0.845% (inactive). Under `O=C(OC1CCOC1=O)c1ccc(-c2nc3ccccc3s2)s1` (configuration not stated) stands 3.37% (inactive). On to `C=C(C)COc1ccc(-c2n[nH]c(C)c2-c2ccccc2OC)c(O)c1`, for which the mean inhibition % of two 10-compound mixtures (stronger effect = higher value) was 15.7% (inactive). As for `CCCCc1cc(=O)oc2cc(C)cc(OCc3nn[nH]n3)c12`, the mean inhibition % of two 10-compound mixtures (stronger effect = higher value) was -6.89% (inactive). With `Cc1ccnc(N2C(=O)c3ccccc3C2Nc2ccc3c(c2)OCCO3)c1` (configuration not stated), the mean inhibition % of two 10-compound mixtures (stronger effect = higher value) was -33.6% (inactive).

Take `CC(=O)Oc1cccc(N2C(=O)CC(Nc3ccc(N4CCOCC4)cc3)C2=O)c1` (configuration not stated): the mean inhibition % of two 10-compound mixtures (stronger effect = higher value) is 6.64% (inactive). `O=C(CN1CCN(c2ccccn2)CC1)NCc1cccs1`: the mean inhibition % of two 10-compound mixtures (stronger effect = higher value) is -12.2% (inactive). Regarding `CC1CN(Cc2nc3c(c(=O)n(C)c(=O)n3C)n2Cc2cccc(Cl)c2)CC(C)O1` (configuration not stated), the mean inhibition % of two 10-compound mixtures (stronger effect = higher value) was -18.5% (inactive). For the molecule `Cn1nc(-c2ccc(Cl)cc2)c2cc(C(=O)NCc3ccco3)sc21`, the mean inhibition % of two 10-compound mixtures (stronger effect = higher value) is 10.9% (inactive).

Turning to `COc1cccc(-c2nnc(NC(=O)c3ccc(S(=O)(=O)N(CC(C)C)CC(C)C)cc3)o2)c1`, the mean inhibition % of two 10-compound mixtures (stronger effect = higher value) was 14% (inactive). For `Cn1c(SCC(=O)N2CCOCC2)nnc1-c1ccc(NC(=O)c2ccccc2F)cc1`, the mean inhibition % of two 10-compound mixtures (stronger effect = higher value) is 3.6% (inactive).

For the molecule `CCOc1ccccc1C1CC(c2ccccc2)Nc2nc(N)nn21` (configuration not stated), the mean inhibition % of two 10-compound mixtures (stronger effect = higher value) is -0.62% (inactive).

For the molecule `CC(=O)N(Cc1cccs1)C1CCOC(C)(C)C1` (configuration not stated), the mean inhibition % of two 10-compound mixtures (stronger effect = higher value) was 4.59% (inactive). On to `Cc1ccc(OCC(=O)Nc2ccc(-c3nc4ncccc4o3)cc2)cc1`, for which the mean inhibition % of two 10-compound mixtures (stronger effect = higher value) is -66.2% (inactive). As for `Cc1cc(C)cc(NC(=O)N2CCC(NC(=O)c3ccc(F)cc3)CC2)c1`, the mean inhibition % of two 10-compound mixtures (stronger effect = higher value) was 3.5% (inactive). In the case of `OC(COc1cccc2ccccc12)CN1CCN(c2ccccn2)CC1` (configuration not stated) it was -2.25% (inactive). Consider `O=C(Nc1ccc(Cl)cn1)Nc1cccs1`, for which the mean inhibition % of two 10-compound mixtures (stronger effect = higher value) is 7.83% (inactive). On to `CSc1cccc(NC(=O)C2CCCN2S(=O)(=O)c2ccc3c(c2)CCC(=O)N3)c1` (configuration not stated), for which the mean inhibition % of two 10-compound mixtures (stronger effect = higher value) was -3.33% (inactive).

On to `CCOC(=O)CCc1c(C)c2ccc(OCc3nn[nH]n3)c(C)c2oc1=O`, for which the mean inhibition % of two 10-compound mixtures (stronger effect = higher value) is -25% (inactive). With `Cc1ccc(S(=O)(=O)NCC(=O)OCC(=O)N2CCc3ccccc32)cc1`, the mean inhibition % of two 10-compound mixtures (stronger effect = higher value) is 5.33% (inactive).

Turning to `CN1CCN(C(=O)c2ccc(NS(=O)(=O)c3ccccc3)cc2)CC1`, the mean inhibition % of two 10-compound mixtures (stronger effect = higher value) is 9.96% (inactive).

`COc1ccc(CCNC(=O)CN2CCC(n3nnc4cc(F)ccc43)CC2)cc1OC`: the mean inhibition % of two 10-compound mixtures (stronger effect = higher value) was 2.77% (inactive). Turning to `O=C(C1=C(O)C(=O)N(Cc2ccccc2)C1c1cccnc1)c1ccco1` (configuration not stated), the mean inhibition % of two 10-compound mixtures (stronger effect = higher value) was 3.85% (inactive). Consider `CCc1cc(Br)ccc1NC(=O)C1CCCO1` (configuration not stated), for which the mean inhibition % of two 10-compound mixtures (stronger effect = higher value) was 4.52% (inactive).

For the molecule `O=C(O)COc1nsnc1N1CCOCC1`, the mean inhibition % of two 10-compound mixtures (stronger effect = higher value) was -1.36% (inactive). For `O=C1CCCC(O)=C1C=NCCc1ccccc1`, the mean inhibition % of two 10-compound mixtures (stronger effect = higher value) was 50.4% (active).

Consider `O=S1(=O)CCN2C(=N1)SC1=C2CCN(Cc2ccccc2)C1`, for which the mean inhibition % of two 10-compound mixtures (stronger effect = higher value) is 15.2% (inactive).

Turning to `O=C(O)C1CC(=O)N(Cc2cccnc2)C1` (configuration not stated), the mean inhibition % of two 10-compound mixtures (stronger effect = higher value) was 5.36% (inactive). For the molecule `COC(=O)C(C)n1cnc2c(nnn2-c2cccc(Cl)c2)c1=O` (configuration not stated), the mean inhibition % of two 10-compound mixtures (stronger effect = higher value) is -40.6% (inactive).

For the molecule `COC(=O)c1ccccc1NC(=O)CSc1ccccn1`, the mean inhibition % of two 10-compound mixtures (stronger effect = higher value) is -21.1% (inactive).
